Outcome and AC50 data for seven compounds are collected here from PubChem BioAssay (EPA / NIEHS).

Test [1] is described as follows: ACEA_ER_80hr: ACEA Biosciences xCELLigence Real-Time Cell Analysis on Estrogen Receptor Agonism for Proliferation (AID 2282667; active = hit-call score of the fitted dose curve at least 0.9, where 1 is the maximum). Particulars: T47D proliferation, impedance (xCELLigence), 80 h. In outline: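 Real-time impedance growth kinetics of human T-47D breast cells read 80 h after dosing, gain-of-signal fitted relative to DMSO. Compounds: 1:4 serial series, top final concentration 100 uM, n = 2.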

The nature of test [2]: APR_HepG2_CellLoss_1hr: Apredica 1-hour HepG2 Assay for Cell Loss (AID 2282668).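 Also: curves fitted both ways against DMSO so gain or loss of cells counts.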 The settings on record: high-content imaging. In outline: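 Cell number comes from high-content imaging of Hoechst-labelled nuclei in fixed HepG2 cells. Cells were exposed for 1 h to ten concentrations from 0.39 to 200 uM in 0.5% DMSO. Gain or loss was fitted against DMSO controls.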
Test [3] is described as follows: APR_HepG2_NuclearSize_1hr: Apredica 1-hour HepG2 Assay for Nuclear Size (AID 2282670). The settings on record: high-content imaging, actives raise or lower the signal. In outline:
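Nuclear size measured by high-content imaging of Hoechst 33342 nuclear stain after formaldehyde fixation; human HepG2 line exposed 1 hr to compounds at 0.39–200 uM in 0.5% DMSO, with bidirectional curve fitting relative to DMSO.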

Test [4] in a line: APR_HepG2_p53Act_1hr: Apredica 1-hour HepG2 Assay for p53 Activation (AID 2282671). Particulars: high-content imaging, actives raise or lower the signal. In outline: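 After 1 h exposure (0.39–200 uM, 0.5% DMSO final, duplicates), fixed HepG2 cells were labelled with anti-p53 antibody plus Hoechst nuclear stain. Fluorescence quantified by automated 20x imaging; changes fitted in both directions against DMSO.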

The nature of test [5]: APR_HepG2_P-H2AX_1hr: Apredica 1-hour HepG2 Assay for H2AX Phosphorylation (AID 2282673). The settings on record: high-content imaging, actives raise or lower the signal. Summed up: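 Phospho-H2A.x immunofluorescence (1:200, FITC secondary) plus Hoechst nuclear stain, quantified by high-content imaging in HepG2 after 1 hr compound exposure. Ten concentrations, 0.39 to 200 uM, in duplicate with 0.5% DMSO; fit both directions against DMSO.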

Test [6] can be described thus: APR_HepG2_MitoMembPot_1hr: Apredica 1-hour HepG2 Assay for Mitochondrial Membrane Potential (AID 2282675). The settings on record: imaging, actives raise or lower the signal. Summed up:
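Mitochondrial membrane potential read as MitoTracker Red CMXRos intensity by automated imaging of fixed HepG2 cells. Dye at 250 nM for 30 min pre-fixation; compounds 0.39 to 200 uM for 1 hour, duplicate wells, 0.5% DMSO.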

Test [7] in a line: APR_HepG2_CellCycleArrest_24hr: Apredica 24-hour HepG2 Assay for Cell Cycle Arrest (AID 2282905).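 Also: cell cycle arrest scored as ratio of 2N to 4N nuclear DNA content.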 Particulars: imaging, actives raise or lower the signal. Summed up: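 After 24 h exposure at 0.39–200 uM in 0.5% DMSO, fixed cells received Hoechst 33342 staining. Imaging quantified per-nucleus DNA content; gain or loss fitted against DMSO controls.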
Test [8] is described as follows: APR_HepG2_NuclearSize_24hr: Apredica 24-hour HepG2 Assay for Nuclear Size (AID 2282907). The settings on record: high-content imaging, actives raise or lower the signal. In outline: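 Nuclear size from Hoechst 33342-stained, formaldehyde-fixed HepG2 nuclei imaged by high-content microscopy, after 24 h dosing at ten concentrations from 0.39 to 200 uM in 0.5% DMSO; gain or loss relative to DMSO baseline.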

A short description of test [9]: APR_HepG2_CellLoss_24hr: Apredica 24-hour HepG2 Assay for Cell Loss (AID 2282908).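 As to AC50: fit in both directions so a hit may be cell loss or gain.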 The settings on record: high-content imaging. In outline: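 Nuclei stained with Hoechst 33342 after formaldehyde fixation (3.7%) were imaged at 20x to count cells. Exposure lasted 24 hr, at ten concentrations from 0.39 to 200 uM in duplicate, with 0.5% v/v DMSO. Fit bidirectional, relative to DMSO.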

A short description of test [10]: APR_HepG2_MitoticArrest_24hr: Apredica 24-hour HepG2 Assay for Mitotic Arrest (AID 2282910). The settings on record: high-content imaging, actives raise or lower the signal. In outline: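 HepG2, 24 hr dosing, 0.39–200 uM, 0.5% DMSO final. Formaldehyde-fixed, Triton-permeabilised, anti-phospho-histone H3 plus Hoechst. ArrayScan imaging at 20x; bidirectional fit vs DMSO baseline.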

The nature of test [11]: APR_HepG2_MitoMembPot_24hr: Apredica 24-hour HepG2 Assay for Mitochondrial Membrane Potential (AID 2282911). Particulars: imaging, actives raise or lower the signal. In outline:
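Mitochondrial membrane potential imaged via MitoTracker Red CMXRos (250 nM, 30 min pre-fixation) in fixed HepG2 cells with Hoechst nuclear identification. Ten concentrations 0.39–200 uM, 24 h treatment, 0.5% DMSO; CCCP as positive control.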

A short description of test [12]: APR_HepG2_MitoMass_24hr: Apredica 24-hour HepG2 Assay for Mitochondrial Mass (AID 2282912). Particulars: high-content imaging, actives raise or lower the signal. Summed up: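 Endpoint is MitoTracker Red CMXRos (250 nM, 30 min, pre-fixation) intensity from 20x high-content imaging, nuclei located by Hoechst. Human HepG2 cells received ten concentrations from 0.39 to 200 uM in 0.5% DMSO for 24 hr, duplicate wells. Bidirectional fit relative to DMSO.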

Test [13] in a line: APR_HepG2_p53Act_24hr: Apredica 24-hour HepG2 Assay for p53 Activation (AID 2282913).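 Also: p53 protein immunofluorescence averaged per cell in HepG2 with Hoechst nuclei.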 The settings on record: high-content imaging, actives raise or lower the signal. Summed up: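 Fluorescence imaging of formaldehyde-fixed HepG2 cells labelled for p53 and with Hoechst, 24 h after dosing (0.39–200 uM, duplicate wells, 0.5% v/v DMSO). Signal fitted in both directions relative to DMSO.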

Test [14] in a line: APR_HepG2_CellCycleArrest_72hr: Apredica 72-hour HepG2 Assay for Cell Cycle Arrest (AID 2282914). Particulars: high-content imaging, actives raise or lower the signal. Summed up: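 Read-out: nuclear DNA content from Hoechst 33342 high-content imaging (20x, six fields/well) after 3.7% formaldehyde fixation, fitted bidirectionally against DMSO. Treatment was 72 h in HepG2, ten concentrations 0.39–200 uM, duplicate, 0.5% DMSO.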

The nature of test [15]: APR_HepG2_StressKinase_1hr: Apredica 1-hour HepG2 Assay for Stress Kinase (AID 2282906). Particulars: HepG2 stress kinase (phospho-c-Jun) imaging, actives raise or lower the signal. In outline:
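High-content imaging of phospho-c-Jun immunostaining (with Hoechst nuclear identification) after a 1 h exposure of HepG2 cells to 10 concentrations from 0.39 to 200 uM, final DMSO 0.5%. Fitted bidirectionally against DMSO.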

Test [16] in a line: APR_HepG2_MitoticArrest_1hr: Apredica 1-hour HepG2 Assay for Mitotic Arrest (AID 2282672). Particulars: high-content imaging, actives raise or lower the signal. In outline: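 Ten-point concentration series (0.39 to 200 uM, duplicates, 0.5% v/v DMSO) applied to human HepG2 liver cells for 1 hr. High-content imaging of phospho-histone H3 and Hoechst-stained nuclei after fixation and permeabilization; DMSO-normalised bidirectional fit.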

A short description of test [17]: APR_HepG2_MicrotubuleCSK_1hr: Apredica 1-hour HepG2 Assay for Microtubule CSK Stabilty (AID 2282669). The settings on record: HepG2 microtubule cytoskeleton imaging, actives raise or lower the signal. In outline: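 Alpha-tubulin immunofluorescence, imaged by automated high-content microscopy with Hoechst nuclear segmentation, measured cytoskeletal change after 1 h dosing of HepG2 at 0.39–200 uM in 0.5% DMSO. Activity fitted in both directions relative to DMSO.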

Test [18] can be described thus: APR_HepG2_MitoMass_1hr: Apredica 1-hour HepG2 Assay for Mitochondrial Mass (AID 2282674). Particulars: high-content imaging, actives raise or lower the signal. In outline:
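Mitochondrial mass is taken from MitoTracker Red CMXRos (250 nM, 30 min, pre-fixation) fluorescence imaged at 20x in HepG2 cells. Exposure lasted 1 hr across ten concentrations, 0.39 to 200 uM, 0.5% DMSO; DMSO baseline, bidirectional fitting.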

A short description of test [19]: APR_HepG2_MicrotubuleCSK_24hr: Apredica 24-hour HepG2 Assay for Microtubule CSK Stabilty (AID 2282909). Particulars: HepG2 microtubule cytoskeleton imaging, actives raise or lower the signal. Summed up:
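Fixed HepG2 cells were stained for alpha-tubulin and imaged after 24 hr exposure to ten concentrations spanning 0.39–200 uM in 0.5% DMSO. Signal change was fitted in both directions relative to DMSO; taxol was the positive control.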

Values joined by “and” are separate entries in the source; they are usually repeats but may differ in a detail not shown here. Equal entries are not always repeated. Inconclusive results are not listed. Where a structure was tested more than once in an assay, its records may differ in their call. Active and inactive are the calls of the source. The calls were made as follows, unless noted: active = hit-call score of the fitted dose curve at least 0.9, where 1 is the maximum; inactive = score below 0.9.

Turning to `O=C(O)COc1nc(Cl)c(Cl)cc1Cl`, the compound was classed as inactive in test [1], in test [2], in [3], in test [4], in [5] and in [6]. Also, the compound was called inactive in test [7], in test [8], in [9], in test [10], in test [11] and in test [12]. In addition, the compound was called inactive in test [13] and in test [14].
For the compound `CCCCOC(=O)c1ccccc1C(=O)OCCCC`, the compound was called inactive in [1], in [3], in test [4], in test [7], in test [8] and in [9]. The outcome in [10], in [11], in test [12], in test [13] and in [14] was inactive.
Consider `CCCCNC(=O)OCC#CI`, for which the call in test [3], in test [4], in test [5], in test [7], in test [8] and in test [10] was inactive. Besides, the result in [12], in [13] and in test [14] was inactive. For the same compound, the AC50 (usually the concentration giving half of the maximal activity seen) in [4] is 54.5 µM (active); in [9], 2.6 µM (active) and 6.77 µM (active); in test [11] it was 119 µM (active) and 41 µM (active).
`N#Cc1nn(-c2c(Cl)cc(C(F)(F)F)cc2Cl)c(N)c1S(=O)C(F)(F)F` (configuration not stated): the result in [1], in test [3], in test [4], in test [8], in [11] and in test [12] was inactive. In addition, the compound was called inactive in test [13]. For the same compound, the AC50 in [7] is 50.9 µM (active); in test [9] it was 96.2 µM (active); in [10] it was 100 µM (active); in [14] it was 19.9 µM (active).
As to `CCCCC(CC)COC(=O)c1ccccc1C(=O)OCC(CC)CCCC` (configuration not stated), the call in test [1], in test [3], in [4], in test [5], in test [7] and in test [15] was inactive. Also, the result in test [8], in test [9], in test [10], in [11], in [12] and in test [13] was inactive. In addition, in [14], the call was inactive.
Turning to `CCCC1COC(Cn2cncn2)(c2ccc(Cl)cc2Cl)O1` (configuration not stated), the call in [1], in test [3], in [4], in test [16], in [7] and in test [8] was inactive. The result in [9], in test [10], in [12] and in [13] was inactive. Also, the AC50 in test [11] was 12.8 µM (active); in test [14], 100 µM (active).
On to `CCCN(CCC)c1c([N+](=O)[O-])cc(S(N)(=O)=O)cc1[N+](=O)[O-]`, for which the outcome in test [1], in [17], in [18], in [7], in [8] and in test [19] was inactive. Also, the compound was classed as inactive in [10], in [11], in test [12] and in test [14]. For the same compound, the AC50 in [3] was 61.6 µM (active); in test [5], 88.7 µM (active); in test [7], 34.9 µM (active); in test [8] it was 68.3 µM (active) and 117 µM (active); in [19] it was 109 µM (active); in test [10], 35.4 µM (active) and 38.4 µM (active). Further, the AC50 is 31.6 µM (active) and 117 µM (active) and 110 µM (active) in test [11]; 164 µM (active) and 113 µM (active) in test [12]; 27.2 µM (active) and 57.9 µM (active) and 34 µM (active) in test [14].
